The nature of test [1]: Caspase-3/7 induction in CHO-K1 cells by small molecules, qHTS assay (AID 1346980). Further: nearly all actives have a fitted effect of over 15% in size. Further: potency means the concentration at half of the fitted maximal effect. Put shortly:
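Luminescent Caspase-Glo 3/7 read (30min, room temperature) quantified apoptosis induction. Cells were wild-type CHO-K1, treated with compound for 17hr at 37 C and 5% CO2.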
(qHTS replaces the single test concentration by a dilution series.)

Test [2] in a line: Caspase-3/7 induction in HepG2 cells by small molecules, qHTS cell viability counter screen (AID 1346981). Further: nearly all actives have a fitted effect of over 30% in size. Further: potency means the concentration at half of the fitted maximal effect. On activity change, negative = cytotoxicity: series mostly up to about 92 µM. The essentials: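 Multiplexed with the caspase-3/7 assay: HepG2 cells, 16 hr compound treatment, CellTiter-Fluor viability detection by fluorescence.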
In test [3] the target is Nuclear receptor subfamily 1 group I member 2 (Homo sapiens) (UniProt O75469). The test can be described thus: Human pregnane X receptor (PXR) small molecule agonists, qHTS assay (AID 1346982). Further: nearly all actives have a fitted effect of over 35% in size. Further: potency means the concentration at half of the fitted maximal effect. Put shortly:
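We seeded PXR-Luc HepG2 cells in assay medium containing 5% charcoal-stripped FBS, added compounds 5 hr later, incubated 24 hr, and read luminescence with ONE-Glo reagent.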

For test [4], the target named is Nuclear receptor subfamily 1 group I member 2 (Rattus norvegicus) (UniProt Q9R1A7). Nature of the test: Rat pregnane X receptor (rPXR) activation by small molecules, qHTS assay (AID 1346983). Further: nearly all actives have a fitted effect of over 20% in size. Conditions: rPXR luciferase reporter cells, One-Glo luminescence, 24 h; max activation: hits give high values. The essentials:
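Luminescent readout (One-Glo luciferase, 30 min room temperature) followed 24 hr compound treatment at 37 C of rPXR cells plated 2,000 per well and preincubated 5hr; qHTS format with compounds delivered in DMSO.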

Test [5] concerns the target Nuclear receptor subfamily 1 group I member 2 (Homo sapiens) (UniProt O75469). The test can be described thus: CYP3A4 induction through human pregnane X receptor (PXR) by small molecules, qHTS assay (AID 1346984). Further: nearly all actives have a fitted effect of over 40% in size. Further: potency means the concentration at half of the fitted maximal effect. Put shortly: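 qHTS, concentration-response format: HepG2 DPX-2 line, PXR/CYP3A4-luc. Exposure 24 h, 37C. Substrate Luciferin-IPA 3uM final, 3 h. Detection One-Glo, 30 min RT.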

Test [6] shares this target. Nature of the test: Human pregnane X receptor (PXR) activation by small molecules, qHTS assay (AID 1346985). Further: nearly all actives have a fitted effect of over 40% in size. The essentials:
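DPX-2 cells (HepG2 co-transfected with a PXR response element and a CYP3A4-promoter luciferase construct) were seeded at 2,000 per well, rested 5 hr at 37C, then exposed to DMSO-dissolved compounds for 24 hr. Activation was read as luciferase luminescence.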

Test [7] concerns the target Cytochrome P450 2D6 (Homo sapiens) (UniProt P10635). Nature of the test: Cytochrome P450 Family 2 Subfamily D Member 6 (CYP2D6) small molecule antagonists: luciferase reporter qHTS assay (AID 1671196). Further: nearly all actives have a fitted effect of over 50% in size. Further: potency means the concentration at half of the fitted maximal effect. On activity change, negative = inhibition: series mostly up to about 120 µM. Put shortly:
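Luminescence (RLU), read 20 min after detection reagent, indicated CYP2D6 conversion of proluciferin to luciferin during a 1 h NADPH-dependent reaction at room temperature.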

Test [8] addresses Cytochrome P450 2C19 (Homo sapiens) (UniProt P33261). The test can be described thus: Cytochrome P450 Family 2 Subfamily C Member 19 (CYP2C19) small molecule antagonists: luciferase reporter qHTS assay (AID 1671197). Further: nearly all actives have a fitted effect of over 65% in size. Further: potency means the concentration at half of the fitted maximal effect. On activity change, negative = inhibition: series mostly up to about 120 µM. The essentials:
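Luminescent readout of CYP2C19 activity: luciferin product detected 20 min after adding detection reagent. Before that, compound and enzyme-substrate mix preincubated 10 min at room temperature; NADPH-regenerating system started a 1 h, 37C reaction. Ketoconazole as positive control.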
Background: A reporter such as luciferase makes a cellular process visible.

Test [9] deals with Cytochrome P450 2C9 (Homo sapiens) (UniProt P11712). The test can be described thus: Cytochrome P450 Family 2 Subfamily C Member 9 (CYP2C9) small molecule antagonists: luciferase reporter qHTS assay (AID 1671198). Further: nearly all actives have a fitted effect of over 50% in size. Further: potency means the concentration at half of the fitted maximal effect. On activity change, negative = inhibition: series mostly up to about 120 µM. Put shortly: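 Enzyme-substrate mix preincubated with compound 10 min at room temperature; reaction started with NADPH regeneration solution, 1 h 37C. Luminescent luciferin product read after 20 min detection reagent.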

Test [10] concerns the target Cytochrome P450 1A2 (Homo sapiens) (UniProt P05177). Nature of the test: Cytochrome P450 Family 1 Subfamily A Member 2 (CYP1A2) small molecule antagonists: luciferase reporter qHTS assay (AID 1671199). Further: nearly all actives have a fitted effect of over 50% in size. Further: potency means the concentration at half of the fitted maximal effect. On activity change, negative = inhibition: series mostly up to about 120 µM. The essentials:
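CYP1A2 turnover of a luminogenic substrate was quantified after 1 h with NADPH regeneration at room temperature. Furafylline served as positive control.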

Unmarked numbers belong to inactive results. Records with an inconclusive call do not appear. Active and inactive are the calls of the source. The call rests on the fitted dose curve; in most records, active means well fitted curve in the direction sought with a large enough effect in the repeat runs; inconclusive means weak or mixed curves; inactive means no such curve, though single readings can be large; an effect the other way counts as inactive or inconclusive.
On the % scale 0 is the no-effect control and ±100 the full control effect.

Nuclear receptor subfamily 1 group I member 2 (Rattus norvegicus), sequence (Q9R1A7 whole entry, looked up): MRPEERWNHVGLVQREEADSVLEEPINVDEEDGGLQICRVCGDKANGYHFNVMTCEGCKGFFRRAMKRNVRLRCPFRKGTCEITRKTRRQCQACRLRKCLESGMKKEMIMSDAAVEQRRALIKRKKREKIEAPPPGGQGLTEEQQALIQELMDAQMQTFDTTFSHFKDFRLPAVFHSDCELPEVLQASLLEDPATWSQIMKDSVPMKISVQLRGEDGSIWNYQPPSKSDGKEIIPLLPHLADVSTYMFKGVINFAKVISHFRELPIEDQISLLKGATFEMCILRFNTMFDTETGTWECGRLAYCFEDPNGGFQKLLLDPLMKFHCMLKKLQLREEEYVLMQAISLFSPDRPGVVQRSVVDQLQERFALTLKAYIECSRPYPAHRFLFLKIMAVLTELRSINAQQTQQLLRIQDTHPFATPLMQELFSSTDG
Cytochrome P450 2D6 (Homo sapiens), sequence (P10635 whole entry, looked up): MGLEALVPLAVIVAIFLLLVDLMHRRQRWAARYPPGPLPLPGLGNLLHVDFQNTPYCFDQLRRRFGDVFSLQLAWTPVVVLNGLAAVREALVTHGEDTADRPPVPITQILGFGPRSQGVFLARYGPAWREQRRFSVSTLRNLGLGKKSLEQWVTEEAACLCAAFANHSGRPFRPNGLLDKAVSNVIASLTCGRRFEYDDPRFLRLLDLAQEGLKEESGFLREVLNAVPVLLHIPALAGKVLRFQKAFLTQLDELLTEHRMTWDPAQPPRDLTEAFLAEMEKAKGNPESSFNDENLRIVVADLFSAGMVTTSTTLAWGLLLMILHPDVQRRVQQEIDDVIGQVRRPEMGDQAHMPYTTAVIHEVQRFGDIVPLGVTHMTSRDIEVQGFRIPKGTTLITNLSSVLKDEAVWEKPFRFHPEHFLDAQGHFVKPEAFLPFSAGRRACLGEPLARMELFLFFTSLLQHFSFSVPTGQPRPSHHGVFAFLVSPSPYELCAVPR
Nuclear receptor subfamily 1 group I member 2 (Homo sapiens), sequence (O75469 whole entry, looked up): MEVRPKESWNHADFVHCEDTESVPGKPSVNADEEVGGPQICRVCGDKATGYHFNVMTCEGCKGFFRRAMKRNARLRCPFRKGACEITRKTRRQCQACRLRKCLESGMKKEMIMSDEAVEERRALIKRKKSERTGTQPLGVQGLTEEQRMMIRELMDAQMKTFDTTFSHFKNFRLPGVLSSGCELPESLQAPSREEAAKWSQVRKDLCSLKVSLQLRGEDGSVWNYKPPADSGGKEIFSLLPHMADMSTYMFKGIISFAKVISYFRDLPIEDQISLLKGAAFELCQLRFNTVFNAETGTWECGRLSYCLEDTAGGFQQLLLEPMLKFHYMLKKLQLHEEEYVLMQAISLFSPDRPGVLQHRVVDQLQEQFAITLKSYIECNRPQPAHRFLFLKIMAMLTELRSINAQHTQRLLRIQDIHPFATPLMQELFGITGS
Cytochrome P450 2C9 (Homo sapiens), sequence (P11712 whole entry, looked up): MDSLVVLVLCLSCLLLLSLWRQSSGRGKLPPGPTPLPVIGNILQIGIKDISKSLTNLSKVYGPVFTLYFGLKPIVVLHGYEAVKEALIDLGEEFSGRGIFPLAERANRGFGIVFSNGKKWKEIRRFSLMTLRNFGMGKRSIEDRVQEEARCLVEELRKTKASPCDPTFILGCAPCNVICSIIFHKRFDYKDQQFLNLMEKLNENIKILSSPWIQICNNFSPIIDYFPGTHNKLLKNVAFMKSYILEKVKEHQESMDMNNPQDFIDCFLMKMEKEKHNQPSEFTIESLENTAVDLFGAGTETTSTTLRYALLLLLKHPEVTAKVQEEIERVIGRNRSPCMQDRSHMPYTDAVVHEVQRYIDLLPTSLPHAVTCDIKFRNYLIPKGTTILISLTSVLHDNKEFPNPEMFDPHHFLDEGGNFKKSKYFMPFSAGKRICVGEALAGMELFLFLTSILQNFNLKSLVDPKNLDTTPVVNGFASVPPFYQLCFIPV
Cytochrome P450 2C19 (Homo sapiens), sequence (P33261 whole entry, looked up): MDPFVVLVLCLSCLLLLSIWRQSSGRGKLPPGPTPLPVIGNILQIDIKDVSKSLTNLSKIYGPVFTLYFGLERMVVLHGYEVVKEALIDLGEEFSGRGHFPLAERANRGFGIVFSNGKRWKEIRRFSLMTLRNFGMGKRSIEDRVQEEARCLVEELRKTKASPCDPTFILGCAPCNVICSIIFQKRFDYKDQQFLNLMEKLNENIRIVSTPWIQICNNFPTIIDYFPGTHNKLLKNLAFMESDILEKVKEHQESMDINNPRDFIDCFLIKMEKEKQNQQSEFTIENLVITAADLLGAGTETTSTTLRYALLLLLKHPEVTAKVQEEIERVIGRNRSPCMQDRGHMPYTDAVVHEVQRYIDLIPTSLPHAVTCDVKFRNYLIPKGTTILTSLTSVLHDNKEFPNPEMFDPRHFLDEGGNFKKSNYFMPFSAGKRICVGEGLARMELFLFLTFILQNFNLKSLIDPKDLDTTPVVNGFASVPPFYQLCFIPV
Cytochrome P450 1A2 (Homo sapiens), sequence (P05177 whole entry, looked up): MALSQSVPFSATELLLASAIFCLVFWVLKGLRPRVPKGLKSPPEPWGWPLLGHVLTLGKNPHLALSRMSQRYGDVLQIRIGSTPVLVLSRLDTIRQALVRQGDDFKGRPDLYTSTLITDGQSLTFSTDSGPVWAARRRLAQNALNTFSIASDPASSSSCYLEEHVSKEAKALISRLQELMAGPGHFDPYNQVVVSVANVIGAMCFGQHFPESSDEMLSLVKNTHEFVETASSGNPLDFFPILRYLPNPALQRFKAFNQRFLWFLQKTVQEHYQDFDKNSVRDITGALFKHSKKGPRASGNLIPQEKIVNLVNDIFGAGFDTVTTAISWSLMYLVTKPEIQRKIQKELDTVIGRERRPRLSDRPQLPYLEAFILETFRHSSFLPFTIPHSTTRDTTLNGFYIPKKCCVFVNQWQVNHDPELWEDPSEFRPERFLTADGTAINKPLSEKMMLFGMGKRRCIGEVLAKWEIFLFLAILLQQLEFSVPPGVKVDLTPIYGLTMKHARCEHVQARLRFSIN

Turning to `O=C(CCN1CCC(c2ccccc2)C1)c1ccc2c(c1)OCCO2` (stereo not given), the Potency entry in test [1], in test [2], in test [5] and in [6] was “inactive” each time. Moreover, the Potency in [3] is 13.3 µM (active); in [7], 2.19 µM (active). Besides, the max activation in [4] is -4.55%.

On to `Nc1ccc(F)c([N+](=O)[O-])c1`, for which the Potency result in test [1], in test [2], in test [3] and in [7] was “inactive” each time. Besides, the Potency in test [8] is 89.4 µM (active).

On to `CC1(C)[C@H]2CC[C@]1(C)C(=O)C2`, for which the Potency result in test [1], in test [2], in test [3], in [7], in test [8] and in test [9] was “inactive” throughout. In addition, the Potency entry in test [10] is “inactive”.

For `CCOC(=O)C1=NN(c2ccc(Cl)cc2Cl)C(C)(C(=O)OCC)C1` (stereo not given), the Potency result in test [1] and in [2] was “inactive” each time. The Potency was 54.5 µM (active) in [3], 39.9 µM (active) in test [7], 2.52 µM (active) in [8] and 7.1 µM (active) in test [9].

In the case of `Nc1ccc(N)c([N+](=O)[O-])c1`, in test [1], the Potency result was “inactive”. For the same compound, the Potency in test [2] is 54.5 µM (active).

Consider `O=C(O)C[C@H](O)C[C@H](O)/C=C/c1c(C2CC2)nc2ccccc2c1-c1ccc(F)cc1`, for which the Potency in test [1] was 5.8 µM (active); in test [5], 14.1 µM (active). In addition, the activity change, negative = cytotoxicity in test [2] is -8.1% [at 19 µM]. Also, the activation in test [3] is 12.4% [at 19 µM]. Further, the Potency result in test [6] is “inactive”. For the same compound, the activity change, negative = inhibition in [7] is -0.811% [at 23.6 µM]; in test [8] it was 11.6% [at 23.6 µM]; in test [10], -11.8% [at 23.6 µM].

Consider `CCOC(=O)[C@H](O)[C@@H](O)C(=O)OCC`, for which the Potency entry in test [1], in [2], in [3], in test [7], in [8] and in [9] was “inactive” in each case.

For the compound `C1CCSC1`, the Potency result in test [1], in test [2], in test [3], in [7], in test [8] and in [9] was “inactive” each time. The Potency entry in test [10] is “inactive”.

In the case of `[Cl][Eu]([Cl])[Cl]`, the Potency result in test [1], in test [2], in test [3], in [7], in test [8] and in test [9] was “inactive” each time. In addition, in test [10], the Potency result was “inactive”.

With `Brc1cc(Br)cc(Br)c1`, the Potency result in [1], in test [2], in test [3], in test [7], in test [8] and in test [9] was “inactive” in each case.

Take `C/C(=N\[Si](C)(C)C)O[Si](C)(C)C`: the Potency entry in [1], in [2], in [3], in test [7], in test [8] and in test [9] was “inactive” throughout.

Take `COc1cc2ncnc(Nc3cccc(Cl)c3)c2cc1OC`: the caspase-3/7 activation in test [1] was -2.78% [at 19 µM]. The activity change, negative = cytotoxicity in test [2] was -10% [at 19 µM].

As to `CC(C)(C)c1cc(CCC(=O)OCCSCCOC(=O)CCc2cc(C(C)(C)C)c(O)c(C(C)(C)C)c2)cc(C(C)(C)C)c1O`, the Potency entry in test [1], in test [2], in test [3], in test [7] and in test [10] was “inactive” in each case. The Potency in test [8] is 8.71 µM (active); in test [9] it was 2.19 µM (active).

Regarding `Cc1c[nH]c(=O)[nH]c1=O`, the Potency result in test [1], in test [2], in [3], in [7], in test [8] and in [9] was “inactive” throughout.

Consider `C=CC(=O)O[C@H]1C[C@@H]2CC[C@@]1(C)C2(C)C`, for which the Potency result in test [1], in test [2], in test [3], in test [7], in test [8] and in test [9] was “inactive” each time. In addition, the Potency entry in test [10] was “inactive”.

On to `O=c1cc[nH]cc1`, for which the Potency result in [1], in test [2], in test [3], in [7], in test [8] and in test [9] was “inactive” each time.

In the case of `O=C1Cc2ccccc2C1`, the Potency result in [1] was “inactive”.

`C=Cc1ccncc1`: the Potency result in [1], in test [2], in [3], in test [7], in test [8] and in test [9] was “inactive” throughout.

With `C[C@H]1O[C@@H](O[C@H]2CC[C@@]3(C)[C@H](CC[C@@H]4[C@@H]3C[C@@H](O)[C@]3(C)[C@@H](C5=CC(=O)OC5)CC[C@]43O)C2)C[C@H](O)[C@@H]1O[C@H]1C[C@H](O)[C@H](O[C@H]2C[C@H](O)[C@H](O[C@@H]3O[C@H](CO)[C@@H](O)[C@H](O)[C@H]3O)[C@@H](C)O2)[C@@H](C)O1`, the Potency result in [1], in test [2], in [3], in [5], in test [6] and in test [7] was “inactive” each time. For the same compound, the Potency result in test [8] and in test [9] was “inactive” each time. In test [4], the max activation was 6.34%.

Regarding `CCOC(=O)[C@H](C)O`, the Potency result in test [1], in [2], in test [3], in [7], in test [8] and in test [9] was “inactive” in each case. The Potency entry in test [10] was “inactive”.

Regarding `Oc1ccc(Cl)cc1C1CCCC1`, the Potency entry in test [1], in test [2] and in [7] was “inactive” throughout. Further, the Potency in test [3] is 68.6 µM (active); in test [8], 8.94 µM (active); in [9] it was 28.3 µM (active); in test [10], 22.4 µM (active).

As for `O=C(N[C@H](CO)[C@H](O)c1ccc([N+](=O)[O-])cc1)C(Cl)Cl`, in [1], the Potency entry was “inactive”.

Turning to `Nc1cc([N+](=O)[O-])cc(Cl)c1O`, the Potency entry in [1], in [3] and in test [7] was “inactive” in each case. In addition, the figures for the Potency in test [2], in test [8] and in test [9] were 61.1 µM (active), 79.6 µM (active) and 39.9 µM (active), respectively.

As to `CCCOC(=O)c1ccc(O)cc1`, the Potency entry in test [1], in test [2] and in test [6] was “inactive” in each case. Moreover, the Potency in [3] was 48.6 µM (active). Further, the max activation in test [4] is -0.262%.

`CS(=O)(=O)c1ccc([C@@H](CC2CCCC2)C(=O)Nc2cnccn2)cc1Cl`: the Potency entry in [1] is “inactive”. The Potency in [2] is 61.1 µM (active).

Regarding `CCOC=C(C(=O)OCC)C(=O)OCC`, the Potency entry in test [1], in test [2], in test [3], in test [7], in test [8] and in [9] was “inactive” in each case. Also, in test [10], the Potency entry is “inactive”.

Regarding `CN(C/C=C/c1ccccc1)Cc1cccc2ccccc12`, the Potency entry in test [1], in [2], in [3], in [5] and in [6] was “inactive” each time. Moreover, the max activation in [4] is -2.12%. The Potency in test [7] is 0.977 µM (active); in test [8] it was 3.89 µM (active); in [10], 12.9 µM (active).
